Structures are written as SMILES. Records with an inconclusive call do not appear. Values without a mark were called inactive. Calls of active or inactive are those of the source. Unless noted, the call rests on the fitted dose curve.

Experiment [1] can be described thus: qHTS assay to identify small molecule agonists of the vitamin D receptor (VDR) signaling pathway - cell viability counter screen (AID 743224; active means well fitted curve in the direction sought with a large enough effect in the repeat runs; an effect the other way counts as inactive or inconclusive; further: series mostly up to about 63 µM; nearly all actives have a fitted effect of over 50% in size). The gist of the method:
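VDR-bla cells, 4 h after plating, exposed to compounds for 16 h at 37C; viability then read in the same wells as CellTiter-Glo luminescence after 30 min at room temperature, following the bla FRET read.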

Experiment [2] in a line: qHTS assay to identify small molecule antagonists of the vitamin D receptor (VDR) signaling pathway - cell viability counter screen (AID 743225; active means well fitted curve in the direction sought with a large enough effect in the repeat runs; an effect the other way counts as inactive or inconclusive; further: nearly all actives have a fitted effect of over 50% in size). In a few lines:
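Read-out: CellTiter-Glo luminescence measured 30 min after reagent addition at room temperature. Cells were VDR-bla HEK 293T exposed 16 h at 37C, 5% CO2, to compound with 3 nM final calcitriol agonist.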
In general terms: Quantitative high-throughput screening tests each substance at several concentrations.

Experiment [3] can be described thus: qHTS assay to identify small molecule agonists of the NFkB signaling pathway (AID 1159509; active means well fitted curve in the direction sought with a large enough effect in the signal ratio in the repeat runs, not every such curve was filed as active; the % refers to the signal ratio; further: series mostly up to about 61 µM). The gist of the method: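 ME-180 NFkB-bla, 2,000 cells/well, overnight plating; cpd pinned in DMSO, 5 h 37 C; B/G FRET substrate 1.5 h RT; ex 405, em 460/530 nm.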
Experiment [4] in a line: qHTS assay to identify small molecule agonists of the NFkB signaling pathway - cell viability counter screen (AID 1159515). Further: series mostly up to about 61 µM; nearly all actives have a fitted effect of over 55% in size. The gist of the method: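 NFkB-bla ME-180 cells, 2,000/well, plated overnight at 37 C; compound added for 5 hr at 37 C. Viability read in the same wells as the bla reporter, by CellTiter-Glo luminescence after 30 min at room temperature.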
The nature of experiment [5]: qHTS assay to identify small molecule agonists of the endoplasmic reticulum stress response signaling pathway (AID 1159516; active means well fitted activation curve with a large enough effect in the signal ratio in the repeat runs, not every such curve was filed as active; the % refers to the signal ratio). In a few lines: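 CellSensor ESRE-bla HeLa cells, 1,500 per well, plated overnight, then exposed to compounds for 5 hr at 37 C. Beta-lactamase reporter read with LiveBLAzer B/G FRET substrate after 2 hr at room temperature, 405 nm excitation, 460 and 530 nm emission.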

Experiment [6] in a line: qHTS assay to identify small molecule agonists of the endoplasmic reticulum stress response signaling pathway - cell viability counter screen (AID 1159517). Further: series mostly up to about 61 µM; nearly all actives have a fitted effect of over 50% in size. In a few lines: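 HeLa cells carrying an ESRE-driven beta-lactamase reporter receive compound for 5 hr at 37 C. Cell viability is then gauged with CellTiter-Glo by luminescence, 30 min at room temperature.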
The nature of experiment [7]: qHTS assay to identify small molecule antagonists of the retinoid-related orphan receptor gamma (ROR-gamma) signaling pathway - cell viability counter screen (AID 1159520; active means well fitted curve in the direction sought with a large enough effect in the repeat runs; an effect the other way counts as inactive or inconclusive; further: nearly all actives have a fitted effect of over 50% in size; further: potency means the concentration at half of the fitted maximal effect). The gist of the method:
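Cytotoxicity was read from cellular ATP (CellTiter-Glo luminescence) after 16 hr at 37 C with 1 uM doxycycline induction. The inducer was added 2 hr after compound transfer to Tet-on ROR gamma CHO cells.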

The nature of experiment [8]: qHTS assay to identify small molecule agonists of the AP-1 signaling pathway - cell viability counter screen (AID 1159525). Further: nearly all actives have a fitted effect of over 55% in size. In a few lines:
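Luminescent ATP readout (Cell Titer Glo, 30 min RT), normalised to DMSO and tetra n-octyl ammonium bromide controls. Cells were ME-180 AP-1-bla in 0.5% dialyzed FBS Opti-MEM, with a 5 h, 37 °C compound exposure.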

Experiment [9] can be described thus: qHTS assay to identify small molecule agonists of the AP-1 signaling pathway (AID 1159526).
Experiment [10] addresses Nuclear receptor ROR-gamma (Homo sapiens) (UniProt P51449). Nature of the experiment: qHTS assay to identify small molecule antagonists of the retinoid-related orphan receptor gamma (ROR-gamma) signaling pathway (AID 1159521; active means well fitted curve in the direction sought with a large enough effect in the repeat runs; an effect the other way counts as inactive or inconclusive; further: nearly all actives have a fitted effect of over 50% in size; further: potency means the concentration at half of the fitted maximal effect). In a few lines: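 CHO Tet-on RORγ, RORE-luc reporter. Cpd 2 h pre-incubation, then dox hyclate 1 uM final, 16 h, 37 C/5% CO2. ONE-Glo luminescence; decrease = antagonist.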

`CC(C(=O)O)c1ccc(/C=C2\CCCCC2=O)cc1` (configuration not stated): the compound was classed as inactive in experiment [1], in experiment [2], in experiment [3], in experiment [4], in [5] and in [6]. Moreover, the result in experiment [8] was inactive. The Potency result in experiment [7] and in [9] was “inactive” each time.
For `C[C@H](CN1CCCC1)C(=O)c1ccc(C(F)(F)F)cc1`, the result in [1], in experiment [2], in experiment [3], in experiment [4], in experiment [5] and in [6] was inactive. Also, the compound was classed as inactive in experiment [8]. Further, the Potency result in experiment [10] and in experiment [9] was “inactive” in each case.
On to `CC1(C)CC(=O)CC(C)(C)N1`, for which the compound was classed as inactive in experiment [1], in experiment [2], in experiment [3], in experiment [4], in [5] and in [6]. For the same compound, the compound was called inactive in experiment [8]. The Potency entry in experiment [10] and in experiment [9] was “inactive” in each case.
As for `CC(C)(C(=O)O)c1ccc(C(O)CCCN2CCC(C(O)(c3ccccc3)c3ccccc3)CC2)cc1` (configuration not stated), the compound was called inactive in experiment [1], in experiment [2], in [3], in [4], in experiment [5] and in [6]. In addition, the compound was called inactive in experiment [8]. Further, the Potency result in experiment [10] and in experiment [9] was “inactive” in each case.
Turning to `C(/C=C/C=C/Nc1ccccc1)=Nc1ccccc1`, the outcome in experiment [1], in experiment [2], in [3], in [4], in experiment [5] and in experiment [6] was inactive. Moreover, in [8], the compound was classed as inactive. Further, the Potency result in [10] and in experiment [9] was “inactive” throughout.
On to `COc1ccc(/C(C)=C/C(=O)O)c(OC)c1`, for which the compound was called inactive in [1], in experiment [2], in [3], in experiment [4], in experiment [5] and in experiment [6]. Moreover, the call in [8] was inactive. The Potency entry in [7] and in experiment [9] was “inactive” in each case.
In the case of `Cc1c(Nc2ncccc2C(=O)O)cccc1C(F)(F)F`, the call in [1], in experiment [2], in [3], in experiment [4], in experiment [5] and in experiment [6] was inactive. Besides, the compound was called inactive in experiment [8]. The Potency result in [7] and in experiment [9] was “inactive” in each case.
With `CC(=O)c1cccnc1`, the compound was called inactive in [1], in [2], in experiment [3], in experiment [4], in experiment [5] and in experiment [6]. Besides, the result in experiment [8] was inactive. Further, the Potency result in [7] and in experiment [9] was “inactive” throughout.
Consider `Cc1ccc(Cl)c(OCC(O)CNC(C)(C)C)c1` (configuration not stated), for which the result in experiment [2], in experiment [3], in experiment [4], in [5], in experiment [6] and in [8] was inactive. Moreover, the Potency entry in experiment [10] was “inactive”.
Consider `O=C(O)c1ccc2cc(O)ccc2c1`, for which the call in experiment [1], in experiment [2], in experiment [3], in [4], in experiment [5] and in experiment [6] was inactive. For the same compound, the compound was classed as inactive in [8]. Moreover, in experiment [9], the Potency entry was “inactive”.
For `CC(C)(Cc1c[nH]c2ccccc12)NCC(O)COc1ccccc1C#N` (configuration not stated), the result in [3], in experiment [4], in experiment [6] and in experiment [8] was inactive. Also, the Potency result in experiment [7], in experiment [10] and in experiment [9] was “inactive” each time.
For the compound `CCCCCC1CCC(=O)O1` (configuration not stated), the compound was classed as inactive in experiment [1], in experiment [3], in experiment [4], in [6] and in experiment [8]. The Potency result in [7] and in experiment [9] was “inactive” in each case.
On to `CC(CC(C#N)(c1ccccc1)C(C)C)N(C)C` (configuration not stated), for which the result in experiment [1], in experiment [2], in experiment [3], in experiment [4], in experiment [6] and in experiment [8] was inactive. Also, the Potency result in [7] and in experiment [10] was “inactive” each time.
For the compound `O=C(OCCOCCOCCOC(=O)c1ccccc1)c1ccccc1`, the compound was classed as inactive in experiment [1], in experiment [2], in experiment [3], in experiment [4], in experiment [6] and in experiment [8]. The Potency entry in experiment [7], in [10] and in experiment [9] was “inactive” each time.
Regarding `O=Cc1ccc([N+](=O)[O-])cc1`, the compound was called inactive in experiment [1], in [2], in [3], in experiment [4], in [6] and in [8]. In addition, the Potency entry in [7] and in experiment [10] was “inactive” throughout.
As for `O=C(O)COCC(=O)O`, the result in experiment [1], in experiment [4], in [5], in experiment [6] and in experiment [8] was inactive. Also, the Potency entry in experiment [7], in experiment [10] and in experiment [9] was “inactive” in each case.
Turning to `C[C@]12CCC(=O)C=C1[C@@H]1C[C@@H]1[C@H]1[C@@H]3[C@@H]4C[C@@H]4[C@@]4(CCC(=O)O4)[C@@]3(C)CC[C@@H]12`, the call in [1], in [2], in [3], in [4], in experiment [6] and in experiment [8] was inactive. The Potency result in experiment [7] and in [9] was “inactive” each time. Further, in [10], the Potency was 7.5 µM (active).
In the case of `O=C1c2ccccc2C(=O)C1c1ccc2cc(S(=O)(=O)O)cc(S(=O)(=O)O)c2n1`, the result in [1], in experiment [2], in experiment [3], in experiment [4], in experiment [5] and in experiment [6] was inactive. Besides, in experiment [8], the compound was classed as inactive. For the same compound, the Potency result in experiment [9] was “inactive”.
For `O=C(O)c1ccc(O)c(O)c1`, the call in experiment [1], in experiment [2], in [3], in experiment [4], in experiment [6] and in experiment [8] was inactive. The Potency entry in experiment [7] and in [9] was “inactive” in each case.
Consider `CC(C)C[C@H](NC(=O)[C@H](Cc1ccccc1)NC(=O)c1cnccn1)B(O)O`, for which the outcome in experiment [2], in experiment [3], in experiment [4], in experiment [6] and in experiment [8] was inactive. In addition, the Potency in experiment [7] was 0.0668 µM (active). Moreover, the Potency entry in experiment [9] is “inactive”.
Regarding `O=C(c1ccco1)N1CCNCC1`, the compound was called inactive in experiment [1], in experiment [2], in [3], in experiment [4], in experiment [6] and in experiment [8]. Moreover, in [10], the Potency result is “inactive”.
Take `FC1(F)C(F)(F)C(F)(F)C2(F)C(F)(C1(F)F)C(F)(F)C(F)(F)C1(F)C(F)(F)C(F)(F)C(F)(F)C(F)(F)C12F` (configuration not stated): the compound was called inactive in experiment [1], in experiment [2], in experiment [3], in experiment [4], in experiment [6] and in experiment [8]. For the same compound, the Potency result in experiment [7], in experiment [10] and in experiment [9] was “inactive” throughout.
Take `O=C(O)CCc1nc2ccccc2[nH]1`: the compound was called inactive in [1], in experiment [2], in [3], in experiment [4], in experiment [6] and in experiment [8]. Further, the Potency entry in experiment [7] and in experiment [9] was “inactive” each time.
In the case of `CCC(CC)C(=O)O`, the outcome in [1], in [2], in experiment [3], in experiment [4], in experiment [6] and in experiment [8] was inactive. The Potency result in experiment [7], in experiment [10] and in [9] was “inactive” in each case.
For the compound `CCOC(OCC)OCC`, the compound was called inactive in [1], in [2], in [3], in experiment [4], in experiment [6] and in experiment [8]. Moreover, the Potency result in [7], in [10] and in experiment [9] was “inactive” in each case.
In the case of `Cc1c(Cl)cccc1Nc1ccccc1C(=O)O`, the outcome in [1], in experiment [2], in experiment [3], in [4], in [6] and in experiment [8] was inactive. Also, the Potency entry in experiment [7], in experiment [10] and in experiment [9] was “inactive” each time.
On to `CCCC1CCCC(=O)O1` (configuration not stated), for which the compound was classed as inactive in experiment [1], in experiment [3], in experiment [4], in [6] and in experiment [8]. The Potency entry in experiment [7], in experiment [10] and in experiment [9] was “inactive” throughout.
As for `CCc1c(C)[nH]c2c1C(=O)C(CN1CCOCC1)CC2` (configuration not stated), the result in experiment [1], in [2], in experiment [3], in experiment [4], in experiment [6] and in experiment [8] was inactive. Further, the Potency entry in experiment [7] and in [10] was “inactive” throughout.
For `COc1ccc(C(=O)c2ccc(C)cc2)c(O)c1`, the result in experiment [1], in [2], in experiment [3], in [4], in experiment [6] and in [8] was inactive. Also, the Potency entry in [7], in experiment [10] and in experiment [9] was “inactive” throughout.

Source of the values: PubChem BioAssay (Tox21).
